A selection: hits, their analogues and other compounds. The true share with any hit is near 2.9%.
NadD inh: inhibitors of S. aureus NadD, primary screen, biochemical, colorimetric, uHTS; Nicotinate-nucleotide adenylyltransferase NadD (Staphylococcus aureus N315); purified NadD enzyme, colorimetric absorbance read-out; inhibition, % at 20 µM; 360,000 tested, 0.78% active; in the data active = inhibition above about 26%
B2AR ag: beta2AR agonists driving receptor internalization, primary screen, cell-based, FAP fluorogen, flow cytometry; Beta-2 adrenergic receptor (Homo sapiens), P07550; Am2.2-beta2AR cells; response, % (no concentration beside the values); 340,000 tested, 0.43% active; AID 504454, 2011;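 active = response above a set limit, near 3 SD of response in nonfluorescent compounds, cut at about 42% in these data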
GRK2 inh: compounds blocking aptamer binding on GRK2 – biochemical, human GRK2, bead flow cytometry, HTS, primary screen; Beta-adrenergic receptor kinase 1 (Homo sapiens), P25098; FAM-aptamer displacement from GRK2; AID 488847, 2010; 330,000 tested, 0.59% active; inhibition of aptamer binding, % at 10 µM;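 active = inhibition of aptamer binding above 40%, roughly 3 SD of noise, on plates passing a quality check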;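 also: median bead fluorescence of bound FAM aptamer so fluorescent compounds give negative values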
PP1 inh: PP1-alpha phosphatase inhibitors, primary screen, counter-screen for PP5 inhibitor project, biochemical, fluorescence, OMFP substrate, single point. Serine/threonine-protein phosphatase PP1-alpha catalytic subunit (Homo sapiens), P62136. 320,000 tested, 0.9% active. inhibition, % at 6.7 µM. purified PP1alpha;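 active = inhibition above the mean inhibition of all tested compounds plus 3 SD, computed separately for each screening campaign, cut at about 15% in these data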
Target sequence (P62136 whole entry, looked up): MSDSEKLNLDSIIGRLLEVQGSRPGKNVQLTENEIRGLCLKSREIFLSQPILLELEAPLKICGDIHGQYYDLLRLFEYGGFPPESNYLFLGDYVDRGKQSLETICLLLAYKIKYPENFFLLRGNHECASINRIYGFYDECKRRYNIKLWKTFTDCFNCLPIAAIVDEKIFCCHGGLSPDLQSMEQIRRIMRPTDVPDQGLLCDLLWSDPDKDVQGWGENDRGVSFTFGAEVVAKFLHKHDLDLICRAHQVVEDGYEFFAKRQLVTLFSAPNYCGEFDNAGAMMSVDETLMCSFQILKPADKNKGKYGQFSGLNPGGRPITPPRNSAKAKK
Exocytosis inh: LAMP-1 surface exposure blockers, TALL-104 cells – cell-based, flow cytometry, MLPCN library, primary screen; AID 651702, 2012; TALL-104 LAMP-1 surface exposure; cells stimulated with thapsigargin and PMA; 360,000 tested, 0.66% active; inhibition, % at 10 µM;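 active = inhibition above about 55%, limit read from the data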
GRK2 inh confirm: GRK2 aptamer-displacing inhibitors, retest, confirmation, biochemical, cherry pick 1, bead flow cytometry | AID 504451, 2011 | shares compounds with GRK2 inh | bead-bound GRK2, FAM-aptamer displacement | 2,000 tested, 4% active | aptamer displacement, % at 10 µM;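 active = aptamer displacement above 40%, near three times the noise of non-fluorescent compounds, on plates passing quality checks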;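 also: negative values mostly reflect intrinsic compound fluorescence rather than true enhancement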
Aptamer quench SP: aptamer fluorescence quenching in GRK2 counter-screen | 2,000 tested, under 10 active | fluorescence response (% of DMSO), % at 10 µM | Carboxyfluorescein RNA aptamer on beads, flow cytometry quenching; stronger effect = lower value | shares compounds with GRK2 inh;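 active = compounds that quench the bead-bound fluorescent RNA probe, cutting fluorescence to under half of the solvent control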;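 also: counterscreen run without GRK2 so only probe quenching by compound is measured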
GRK2 confirm 2: GRK2 aptamer-displacing inhibitors, hit retest, confirmation, biochemical, cherry pick 2, bead flow cytometry | AID 504782, 2011 | inhibition of aptamer binding, % at 10 µM | shares compounds with GRK2 inh | bead-bound GRK2, FAM-aptamer displacement | 360 tested, under 10 active;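 active = inhibition of aptamer binding above 40%, about triple the noise seen with nonglowing compounds, on plates passing quality control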;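 also: negative values mostly come from compounds that fluoresce themselves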
FAM quench SP: counter-screen for GRK2 binding hits: quenchers of fluorescent RNA aptamer; carboxyfluorescein RNA aptamer beads, flow cytometry quenching; stronger effect = lower value; fluorescence response vs DMSO, % at 10 µM; shares compounds with GRK2 inh; 360 tested, under 10 active;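 active = response vs DMSO under 50%, meaning signal dropped by over half, treated as fluorescence quencher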;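 also: labelled aptamer on streptavidin beads without GRK2 as a quench counter-screen; 100% = bead fluorescence of DMSO wells and lower means quenching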
Numbers without * were called inactive; · = no result given.

SMILES	NadD inh	B2AR ag	GRK2 inh	PP1 inh	Exocytosis inh	GRK2 confirm 2	FAM quench SP	others
Nc1ncnc(Nc2ccccc2Cl)n1	-8	-6	3	1	5	·	·
COc1ccc(CC(=O)NCc2ccc3c(c2)cc(C)n3C)cc1OC	4	3	0	2	-1	·	·	GRK2 inh confirm=2;Aptamer quench SP=97
CCOCCc1nnc(NC(=O)CCS(=O)(=O)c2ccccc2)s1	-1	2	5	2	-7	·	·	GRK2 inh confirm=6;Aptamer quench SP=97
CC(C)NC(=O)C1(C)CCCCN1Cc1ccc(OCc2ccccc2)cc1 (centres undefined)	-7	·	·	·	-6	·	·
COc1ccccc1C(NC(C)=O)c1cc(Cl)c2cccnc2c1O (centres undefined)	6	-3	0	-2	30	·	·
CC(C)N1C/C(=C/c2cccnc2)C(=O)/C(=C/c2cccnc2)C1	0	17	·	·	2	·	·
CCC(Oc1ccc(C)cc1)C(=O)Nc1ccc(S(=O)(=O)Nc2nccs2)cc1 (centres undefined)	2	10	0	-1	7	·	·
O=C(c1ccccc1)[C@H]1[C@H](c2ccccc2)[C@@]2(N=C(c3ccccc3)OC2=O)C2c3ccccc3C=NN21 (some centres undefined)	·	·	1	3	·	·	·
COc1ccc(CCNC(=O)C2(C)CCC(=O)N2Cc2ccc(C)cc2)cc1OC (centres undefined)	1	7	2	2	4	·	·	GRK2 inh confirm=-1;Aptamer quench SP=85
COc1ccccc1Nc1ccc(NS(=O)(=O)c2ccc(C(C)=O)cc2)cc1	-5	-1	14	0	22	·	·
COc1cccc(C2c3[nH]c4ccccc4c3CCN2C(=O)c2ccccc2F)c1OC (centres undefined)	3	12	50*	-2	5	·	·	GRK2 inh confirm=2;Aptamer quench SP=98
COc1ccc(-c2cn[nH]c2N)cc1	-1	-1	63*	-4	-2	·	·	GRK2 inh confirm=2;Aptamer quench SP=82
CCOc1ccc(OCC)c(S(=O)(=O)NCc2ccccc2)c1	4	-4	42*	3	9	·	·	GRK2 inh confirm=1;Aptamer quench SP=93
COc1ccc(Br)cc1/C=N/NC(=O)CNC(=O)/C=C/c1ccccc1	13	1	0	3	-2	·	·
CC(/C=N/N1CCN(c2ccccc2)CC1)=C\c1ccccc1	5	3	1	-2	-10	·	·
COc1cccc(-c2nnc3sc(-c4ccccn4)nn23)c1	-1	10	1	-1	-3	·	·
COc1ccc(C(=O)OCC(=O)c2ccc(S(=O)(=O)N3CCCCC3)cc2)c(OC)c1	-7	-1	·	·	-2	·	·
COc1ccc(NC(=O)c2ccc(-c3ccc(-c4noc(C)n4)cc3C)cc2)cc1N1CCN(C)CC1	1	11	6	-1	44	·	·	GRK2 inh confirm=-11;Aptamer quench SP=97
COCCN1C(=O)COc2ccccc2C1C(=O)Nc1c(C)cccc1C (centres undefined)	4	·	·	·	-1	·	·
CCOC(=O)CSc1nc2sc3c(c2c(=O)n1-c1ccc(OCC)cc1)CCN(C)C3	6	-15	0	7	5	·	·
COCCSc1nnc(NC(=O)CCS(=O)(=O)c2ccccc2)s1	-2	-4	0	1	-6	·	·	GRK2 inh confirm=0;Aptamer quench SP=100
